± gives the standard deviation of the averaged measurements.
Key:
DLD1 [1] = assay: cell viability (CellTiter-Glo) relative to plate median (fraction of plate median); higher = more viable cells; details: 5 µM; treatment time 24 h; reporter: 7TFP
Outline: (§1)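 Stable lentiviral TCF/Wnt firefly luciferase reporters (7TFP or TCF4/Wnt) were present in the colorectal cancer cell lines used. These cells received library compounds at a final 5 µM for 24 h, and parallel plates were read for firefly luciferase or CellTiterGlo luminescence. Each well was normalised to the plate median, and the value reported is the mean of two independent replicates.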

HCT116 = assay: as above; details: 5 µM; treatment time 24 h; reporter: TCF4/Wnt
Outline: as §1

SW480 [2] = assay: as above; details: 5 µM; treatment time 24 h; reporter: 7TFP
Outline: as §1

DLD1 [3] = assay: TCF/Wnt firefly luciferase reporter signal relative to plate median (fraction of plate median); higher = higher Wnt reporter signal; details: 5 µM; treatment time 24 h; reporter: 7TFP
Outline: as §1

SW480 [4] = assay: as above; details: 5 µM; treatment time 24 h; reporter: 7TFP
Outline: as §1

Compound | cell viability (DLD1 [1]) | cell viability (HCT116) | cell viability (SW480 [2]) | TCF/Wnt firefly luciferase reporter signal (DLD1 [3]) | TCF/Wnt firefly luciferase reporter signal (SW480 [4])
CCOC(=O)[C@H](CCc1ccccc1)N[C@H]1CCc2ccccc2N(CC(=O)O)C1=O | 0.871 ± 0.1 | 0.899 ± 0.068 | 1.02 ± 0.067 | 1.045 ± 0.0071 | 1.01
O=C(O[C@@H]1Cc2c(O)cc(O)cc2O[C@@H]1c1cc(O)c(O)c(O)c1)c1cc(O)c(O)c(O)c1 | 1.03 ± 0.035 | 1.01 ± 0.048 | 1.08 ± 0.014 | 0.974 ± 0.037 | 0.916 ± 0.014
CC(=O)NCCc1ccccc1 [N-Acetyl-phenylethylamine] | 1.04 ± 0.014 | 1.01 ± 0.12 | 1.02 ± 0.072 | 1.03 ± 0.028 | 1.02 ± 0.079
COc1ccc2c(=O)ccoc2c1 | 0.979 ± 0.059 | 0.933 ± 0.11 | 0.942 ± 0.0071 | 1.03 ± 0.021 | 1.05 ± 0.1
CCCCN(CCCC)CCCOC(=O)c1ccc(N)cc1 | 0.877 ± 0.033 | 0.92 ± 0.13 | 0.954 ± 0.053 | 1.11 ± 0.014 | 0.993 ± 0.011
OC(CCN1CCCCC1)(c1ccccc1)C1CCCCC1 (stereo not given) | 0.963 ± 0.03 | 0.932 ± 0.033 | 0.945 ± 0.052 | 0.855 ± 0.052 | 0.917 ± 0.018
C#C[C@]1(O)CC[C@H]2[C@@H]3CCc4cc(O)ccc4[C@H]3CC[C@@]21C | 0.934 ± 0.016 | 0.972 ± 0.054 | 0.9755 ± 0.0092 | 1.08 ± 0.078 | 1.04 ± 0.021
CCN[C@@H]1C[C@H](N)[C@@H](O[C@H]2OC(CN)=CC[C@H]2N)[C@H](O)[C@H]1O[C@H]1OC[C@](C)(O)[C@H](NC)[C@H]1O | 0.992 ± 0.026 | 0.903 ± 0.052 | 0.978 ± 0.025 | 0.906 ± 0.15 | 0.953 ± 0.021
CC(=O)OCC(COC(C)=O)OC(C)=O | 0.905 ± 0.08 | 0.962 ± 0.082 | 0.948 ± 0.0099 | 0.929 ± 0.079 | 1 ± 0.011
CC(=O)OCC(=O)[C@@]1(O)CC[C@H]2[C@@H]3CCC4=CC(=O)CC[C@]4(C)[C@H]3C(=O)C[C@@]21C | 1.04 ± 0.021 | 1 ± 0.079 | 1.12 ± 0.12 | 1.05 ± 0.021 | 1.04 ± 0.13
Oc1cc(O)c2c(c1)O[C@H](c1ccc(O)c(O)c1)[C@@H](O)C2 | 1.03 ± 0.014 | 1.03 ± 0.076 | 1.04 ± 0.042 | 1.08 ± 0.014 | 1.15 ± 0.035
CNS(=O)(=O)Cc1ccc2[nH]cc(CCN(C)C)c2c1 | 1.08 ± 0.099 | 1.07 ± 0.05 | 0.9885 ± 0.0078 | 1.07 ± 0.099 | 1.07 ± 0.028
CC1=C(/C=C/C(C)=C/C=C/C(C)=C/C=C/C=C(C)/C=C/C=C(C)/C=C/C2=C(C)C(=O)[C@@H](O)CC2(C)C)C(C)(C)C[C@H](O)C1=O | 1.05 ± 0.057 | 1.07 ± 0.042 | 1 ± 0.027 | 1.06 ± 0.11 | 0.824 ± 0.099
C=CCCCCCCCCCCCC(O)CC(O)COC(C)=O (stereo not given) | 0.995 ± 0.0071 | 0.9555 ± 0.0064 | 1.005 ± 0.0071 | 0.866 ± 0.1 | 0.962 ± 0.021
CC1(C)C(=O)C=CC2(C)C1C=CC1(C)C2CCC2(C)C(c3ccoc3)OC(=O)C3OC312 (stereo not given) | 1.07 ± 0.042 | 1.1 ± 0.13 | 1.05 | 1.01 ± 0.1 | 0.964 ± 0.094
O=C(CCCN1CCC(O)(c2ccc(Cl)cc2)CC1)c1ccc(F)cc1 | 1 ± 0.021 | 1.075 ± 0.0071 | 0.995 ± 0.078 | 1.08 ± 0.035 | 1.05 ± 0.064
O=C1CN(/N=C/c2ccc([N+](=O)[O-])o2)C(=O)N1 | 1.03 ± 0.11 | 1.02 ± 0.037 | 0.949 | 0.954 ± 0.043 | 0.995 ± 0.12
Cc1onc(-c2c(Cl)cccc2Cl)c1C(=O)N[C@@H]1C(=O)N2[C@@H]1SC(C)(C)[C@@H]2C(=O)O | 0.935 ± 0.027 | 1.05 ± 0.073 | 0.972 ± 0.036 | 1 ± 0.042 | 1.15 ± 0.16
COc1cccc2c(C)cc(=O)[nH]c12 | 1.05 ± 0.15 | 1.07 ± 0.11 | 1.02 ± 0.09 | 1.05 ± 0.064 | 1.11 ± 0.085
CC(C)CCC[C@@H](C)[C@H]1CC[C@H]2[C@@H]3CC(=O)[C@H]4C[C@@H](O)CC[C@]4(C)[C@H]3CC[C@]12C [5alpha-CHOLESTAN-3beta-OL-6-ONE] | 0.985 ± 0.05 | 1.01 ± 0.014 | 1.015 ± 0.0071 | 0.904 ± 0.15 | 0.874 ± 0.047
O=c1[nH]c(=O)n([C@H]2C[C@H](O)[C@@H](CO)O2)cc1F | 0.609 ± 0.026 | 1.05 ± 0.057 | 0.963 ± 0.024 | 0.688 ± 0.12 | 0.971 ± 0.069
CO/C=C/C(=O)c1cc2cnc3c(=N)cc(NC(C)=O)c([nH]1)c23 [Lymphostin] | 1.08 ± 0.042 | 0.71 ± 0.12 | 1.14 ± 0.092 | 0.891 ± 0.011 | 0.947 ± 0.028
CCN(CC)C(=S)SSC(=S)N(CC)CC | 0.764 ± 0.14 | 0.504 ± 0.17 | 0.938 ± 0.12 | 1.02 ± 0.41 | 0.842 ± 0.043
COc1cc(-c2coc3cc(O[C@@H]4O[C@H](CO)[C@@H](O)[C@H](O)[C@H]4O)c(OC)c(O)c3c2=O)cc(O)c1OC | 1.1 ± 0.057 | 1.12 ± 0.078 | 1.09 ± 0.014 | 1.01 ± 0.15 | 0.885 ± 0.023
CCCCCCCCCCCCCCCCCCCCCCO | 1.04 ± 0.076 | 0.941 ± 0.065 | 0.97 ± 0.036 | 0.869 ± 0.032 | 0.927 ± 0.066
CC(=O)Oc1cc(C)c2c(c1C(OC(C)=O)OC(C)=O)Oc1c(c(C)c(OC(C)=O)c3c1C(OC(C)=O)OC3=O)OC2=O (stereo not given) | 0.969 ± 0.044 | 0.975 ± 0.025 | 0.943 ± 0.064 | 0.993 ± 0.081 | 1.18 ± 0.099
O=C1CC2(CCCC2)CC(=O)N1CCCCN1CCN(c2ncccn2)CC1 | 1.02 ± 0.028 | 0.895 ± 0.14 | 0.995 ± 0.021 | 1.07 ± 0.078 | 1.08 ± 0.021
COCCc1ccc(OCC(O)CNC(C)C)cc1 (stereo not given) | 1.14 ± 0.057 | 0.959 ± 0.025 | 1.01 ± 0.018 | 1.14 ± 0.042 | 1.055 ± 0.0071
CC[C@H](c1ccc(O)cc1)[C@@H](CC)c1ccc(O)cc1 | 1.05 ± 0.028 | 1.12 ± 0.078 | 1.04 ± 0.057 | 1.125 ± 0.0071 | 1.09 ± 0.092
COC[C@H]1O[C@@H](OC2OC[C@@H]3O[C@]4(O[C@H]3[C@H]2OC(=O)C(C)C)O[C@H](C)[C@@](O)(C(C)=O)[C@@H]2OCO[C@H]24)[C@@H](OC)[C@@H](O)[C@@H]1O[C@@H]1O[C@H](C)[C@H](OC)[C@H](O[C@H]2C[C@@]3(C)OC4(C[C@@H](O)[C@H](O[C@H]5C[C@@H](O)[C@H](OC(=O)c6c(C)c(Cl)c(O)c(Cl)c6OC)[C@@H](C)O5)[C@@H](C)O4)O[C@@H]3[C@@H](C)O2)[C@H]1O (stereo not given in full) [Avilamycin A] | 0.977 ± 0.033 | 1.02 ± 0.042 | 0.991 ± 0.042 | 1.03 ± 0.028 | 1.03 ± 0.078

From the supplement of paper PMC6522484
